From paper PMC5540273 (PLoS ONE, 2017) come the findings set out here.
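Note: KINOMEscan kinase panel screen.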

One experiment has as its system T1, CDC2L1.
T1 construct: gene CDK11B
The settings on record: concentration: 1 μM, replicates: in singlicate; n = 1.
Take `COc1cc2ncn(-c3cc(OCc4ccncc4Br)c(C(N)=O)s3)c2cc1OC` [GW854278]: the “%Inh” value is 5%.
`Cc1cc(Nc2nc(-c3cccc(C)n3)nc3ccccc23)ccn1` [GW872411]: the “%Inh” value came out at 0%.
Still for that read-out and setting: under `Cc1nnc(-c2ccc(C)c(-c3ccc(C(=O)O)cc3)c2)o1` [GW608005] stands 0%; under `COc1cc(Nc2ccnc3ccc(C(F)(F)F)cc23)cc(OC)c1OC` [GW577382], 0%; under `FC(F)(F)c1ccc(-c2ncn(CCCN3CCOCC3)c2-c2ccncc2)cc1` [SB-217780], 0%.
On the same count and under the same terms, under `Cl.c1ccc(Cn2cnc3cc(Nc4ncnc5ccccc45)ccc32)cc1` [GW272142] stands 0%; under `Cc1ccc(-c2ccc3c(ccc4sc5c(c43)NC[C@@H](C)N=C5N(C)C)n2)cn1`, 4%.
As to `Cl.NS(=O)(=O)c1cccc(Nc2cc(-c3ccc(F)cc3)n[nH]2)c1` [GW824645], the “%Inh” value came out at 0%.
`CCc1ccc(-c2ccc3c(c2)-c2nn(C)cc2S(=O)(=O)N3C)cc1`: the “%Inh” value turned out to be 0%.
With `O=C(Nc1ccc2c(c1)OCO2)NC1CCN(c2ccnc(NCc3ccc(F)cc3)n2)CC1` [GSK1379859], the “%Inh” value stood at 0%.
As for `Cc1nc(N(C)[C@H]2CN(C(=O)CC#N)CC[C@H]2C)c2cc[nH]c2n1`, the “%Inh” value stood at 0%.
As for `CCCC(=O)Nc1n[nH]c2ncc(-c3cccc4ccccc34)cc12` [SB-642057], the “%Inh” value came to 0%.
As to `COC(=O)c1c(-c2ccccc2)c2cc(C)ccc2c(=O)n1Cc1ccccc1`, the “%Inh” value amounted to 0%.
Take `Cc1ccc(Oc2ccc(Nc3ncnc4cc[nH]c34)cc2C)cn1`: the “%Inh” value was 0%.
`COc1cc2ncn(-c3cc(OCCCc4ccccc4)c(C(N)=O)s3)c2cc1OC` [GSK205189]: the “%Inh” value was 0%.
As to `O=C1NC(=O)C(c2ccccc2)=C1Nc1cccc(O)c1` [SB-390534], the “%Inh” value was 0%.
Turning to `CN1C(=O)C(Nc2ccccc2)=C(c2ccccc2)C1=O` [SB-300079], the “%Inh” value stood at 0%.
The same measure, in the same setting: under `COc1ccc(-n2cnc3c(N)ncnc32)cc1` [SKF-97236] stands 0%; under `COc1ccc(Nc2nccc(N3CCC(NS(=O)(=O)c4ccc(NC(C)=O)cc4)C3)n2)cc1` (stereo not drawn) [GSK1379729], 0%.
On to `Nc1ncnc2c1ncn2-c1cccc2ccccc12` [SKF-97184], for which the “%Inh” value turned out to be 0%.
On to `Nc1nc(-c2ccccc2F)c(-c2ccnc3ccccc23)s1` [GW560459], for which the “%Inh” value amounted to 0%.
As to `CCc1nc(-c2cccc(C)c2)c(-c2ccncc2)s1`, the “%Inh” value was 0%.
Same read-out and setting: in the case of `CCS(=O)c1ccc(-c2coc3ccc(-c4nnc(C)o4)cc23)cc1` (stereo not drawn) it was 0%.
As to `O=c1cc(N2CCOCC2)nc2n(Cc3ccc(F)c(Cl)c3)ccn12` [GSK2297099], the “%Inh” value was determined as 3%.
Regarding `COC(=O)c1c(-c2ccccc2)c2cc(Br)ccc2c(=O)n1Cc1ccc(NC(=O)CCC(=O)O)cc1`, the “%Inh” value is reported as 16%.
The same measure, in the same setting: in the case of `COc1cc2ncn(-c3cc(OCc4ccncc4)c(C(N)=O)s3)c2cc1OC` [GSK336313] it was 0%; in that of `CCn1c(-c2nonc2N)nc2ccccc21` [SB-693162/GW549034], 0%.
Same read-out and setting: under `CCC(=O)c1c(-c2ccccc2)c2cc(Cl)ccc2c(=O)n1Cc1cc(S(C)(=O)=O)n(CC(N)=O)n1` stands 0%; under `O=C(Nc1n[nH]c2nc(-c3ccccc3)c(Cl)cc12)C1CC1` [SB-734909], 0%.
Consider `COc1cccc(-n2cnc3c(N)ncnc32)c1` [SKF-97416], for which the “%Inh” value was 0%.
As for `CCS(=O)(=O)c1ccc(OC)c(Nc2ncc(-c3ccc(F)cc3)o2)c1.Cl` [GW591947], the “%Inh” value is on record as 0%.
On the same count and under the same terms, in the case of `COc1cc(OC)cc(-c2cc3cnc(N)nc3nc2NC(=O)NC(C)(C)C)c1` it was 2%; in that of `COc1cc2nccc(Nc3ccc(OCc4ccc(NC(C)=O)cc4)cc3)c2cc1OC.Cl` [GW440135], 0%.
As to `O=C(Nc1n[nH]c2cc(-c3ccccc3F)ccc12)C1CC1` [SB-733371], the “%Inh” value is reported as 0%.
For the compound `CN1C(=O)C(Nc2cc(Cl)c(O)c(Cl)c2)=C(c2ccc(Cl)cc2)C1=O` [SB-404321], the “%Inh” value amounted to 0%.
`C[C@@H]1CC[C@H](C(=O)NC2CCCCC2)CN1c1cc(-c2ccc3c(N)n[nH]c3c2)nc(N)n1` [GSK2291363]: the “%Inh” value turned out to be 0%.

A further experiment relates to CDC2L2. The following applies: concentration: 1 μM, replicates: in singlicate; n = 1.
For the compound `COc1cc2ncn(-c3cc(OCc4ccncc4Br)c(C(N)=O)s3)c2cc1OC` [GW854278], the “%Inh” value is 10%.
In the case of `Cc1cc(Nc2nc(-c3cccc(C)n3)nc3ccccc23)ccn1` [GW872411], the “%Inh” value turned out to be 0%.
Regarding `Cc1nnc(-c2ccc(C)c(-c3ccc(C(=O)O)cc3)c2)o1` [GW608005], the “%Inh” value is 0%.
Consider `COc1cc(Nc2ccnc3ccc(C(F)(F)F)cc23)cc(OC)c1OC` [GW577382], for which the “%Inh” value is reported as 17%.
Consider `FC(F)(F)c1ccc(-c2ncn(CCCN3CCOCC3)c2-c2ccncc2)cc1` [SB-217780], for which the “%Inh” value was 14%.
For the compound `Cl.c1ccc(Cn2cnc3cc(Nc4ncnc5ccccc45)ccc32)cc1` [GW272142], the “%Inh” value was found to be 13%.
As for `Cc1ccc(-c2ccc3c(ccc4sc5c(c43)NC[C@@H](C)N=C5N(C)C)n2)cn1`, the “%Inh” value is 0%.
On to `Cl.NS(=O)(=O)c1cccc(Nc2cc(-c3ccc(F)cc3)n[nH]2)c1` [GW824645], for which the “%Inh” value was 0%.
Take `CCc1ccc(-c2ccc3c(c2)-c2nn(C)cc2S(=O)(=O)N3C)cc1`: the “%Inh” value was found to be 0%.
For `O=C(Nc1ccc2c(c1)OCO2)NC1CCN(c2ccnc(NCc3ccc(F)cc3)n2)CC1` [GSK1379859], the “%Inh” value is 6%.
The same measure, in the same setting: under `Cc1nc(N(C)[C@H]2CN(C(=O)CC#N)CC[C@H]2C)c2cc[nH]c2n1` stands 0%.
Turning to `CCCC(=O)Nc1n[nH]c2ncc(-c3cccc4ccccc34)cc12` [SB-642057], the “%Inh” value was determined as 1%.
Same read-out and setting: in the case of `COC(=O)c1c(-c2ccccc2)c2cc(C)ccc2c(=O)n1Cc1ccccc1` it was 0%; in that of `Cc1ccc(Oc2ccc(Nc3ncnc4cc[nH]c34)cc2C)cn1`, 7%; in that of `COc1cc2ncn(-c3cc(OCCCc4ccccc4)c(C(N)=O)s3)c2cc1OC` [GSK205189], 3%.
In the case of `O=C1NC(=O)C(c2ccccc2)=C1Nc1cccc(O)c1` [SB-390534], the “%Inh” value was found to be 0%.
Regarding `CN1C(=O)C(Nc2ccccc2)=C(c2ccccc2)C1=O` [SB-300079], the “%Inh” value was 0%.
As to `COc1ccc(-n2cnc3c(N)ncnc32)cc1` [SKF-97236], the “%Inh” value came to 0%.
As to `COc1ccc(Nc2nccc(N3CCC(NS(=O)(=O)c4ccc(NC(C)=O)cc4)C3)n2)cc1` (stereo not drawn) [GSK1379729], the “%Inh” value amounted to 17%.
As to `Nc1ncnc2c1ncn2-c1cccc2ccccc12` [SKF-97184], the “%Inh” value amounted to 11%.
Turning to `Nc1nc(-c2ccccc2F)c(-c2ccnc3ccccc23)s1` [GW560459], the “%Inh” value is on record as 8%.
The same measure, in the same setting: in the case of `CCc1nc(-c2cccc(C)c2)c(-c2ccncc2)s1` it was 3%; in that of `CCS(=O)c1ccc(-c2coc3ccc(-c4nnc(C)o4)cc23)cc1` (stereo not drawn), 0%; in that of `O=c1cc(N2CCOCC2)nc2n(Cc3ccc(F)c(Cl)c3)ccn12` [GSK2297099], 28%.
With `COC(=O)c1c(-c2ccccc2)c2cc(Br)ccc2c(=O)n1Cc1ccc(NC(=O)CCC(=O)O)cc1`, the “%Inh” value was 0%.
On to `COc1cc2ncn(-c3cc(OCc4ccncc4)c(C(N)=O)s3)c2cc1OC` [GSK336313], for which the “%Inh” value is reported as 23%.
In the case of `CCn1c(-c2nonc2N)nc2ccccc21` [SB-693162/GW549034], the “%Inh” value was determined as 29%.
On to `CCC(=O)c1c(-c2ccccc2)c2cc(Cl)ccc2c(=O)n1Cc1cc(S(C)(=O)=O)n(CC(N)=O)n1`, for which the “%Inh” value worked out at 6%.
Still for that read-out and setting: under `O=C(Nc1n[nH]c2nc(-c3ccccc3)c(Cl)cc12)C1CC1` [SB-734909] stands 18%; under `COc1cccc(-n2cnc3c(N)ncnc32)c1` [SKF-97416], 2%.
On the same count and under the same terms, under `CCS(=O)(=O)c1ccc(OC)c(Nc2ncc(-c3ccc(F)cc3)o2)c1.Cl` [GW591947] stands 0%; under `COc1cc(OC)cc(-c2cc3cnc(N)nc3nc2NC(=O)NC(C)(C)C)c1`, 0%; under `COc1cc2nccc(Nc3ccc(OCc4ccc(NC(C)=O)cc4)cc3)c2cc1OC.Cl` [GW440135], 0%.
As to `O=C(Nc1n[nH]c2cc(-c3ccccc3F)ccc12)C1CC1` [SB-733371], the “%Inh” value is 0%.
For the compound `CN1C(=O)C(Nc2cc(Cl)c(O)c(Cl)c2)=C(c2ccc(Cl)cc2)C1=O` [SB-404321], the “%Inh” value stood at 0%.
For the compound `C[C@@H]1CC[C@H](C(=O)NC2CCCCC2)CN1c1cc(-c2ccc3c(N)n[nH]c3c2)nc(N)n1` [GSK2291363], the “%Inh” value was 23%.
